Source: PubChem BioAssay (EPA / NIEHS)
Activity calls are given as the source filed them. The calls were made as follows: active = hit-call score of the fitted dose curve at least 0.9, where 1 is the maximum; inactive = score below 0.9.

Legend:
[1] = ATG_CRE_CIS: Attagene CIS-FACTORIAL HepG2 Assay for human cAMP Responsive Element (CRE) binding protein 3 (AID 2282926); settings: HepG2 CRE cis-reporter, Attagene multiplexed mRNA; actives raise or lower the signal
Summary of the method: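 Human liver HepG2, transient MRTU transfection, 24 h compound exposure. Total RNA → oligo(dT) RT → PCR → 6-FAM primer extension → HpaI cut → CE. Activity called both directions vs DMSO.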

[2] = molecular target: CCAAT/enhancer-binding protein beta (Homo sapiens) (UniProt P17676); test: ATG_C_EBP_CIS: Attagene CIS-FACTORIAL HepG2 Assay for human CCAAT/Enhancer Binding Protein (C/EBP) beta (AID 2282927); settings: HepG2 Attagene cis-factorial transcription factor reporter; actives raise or lower the signal
Chain of CCAAT/enhancer-binding protein beta (Homo sapiens) (P17676 whole entry, looked up): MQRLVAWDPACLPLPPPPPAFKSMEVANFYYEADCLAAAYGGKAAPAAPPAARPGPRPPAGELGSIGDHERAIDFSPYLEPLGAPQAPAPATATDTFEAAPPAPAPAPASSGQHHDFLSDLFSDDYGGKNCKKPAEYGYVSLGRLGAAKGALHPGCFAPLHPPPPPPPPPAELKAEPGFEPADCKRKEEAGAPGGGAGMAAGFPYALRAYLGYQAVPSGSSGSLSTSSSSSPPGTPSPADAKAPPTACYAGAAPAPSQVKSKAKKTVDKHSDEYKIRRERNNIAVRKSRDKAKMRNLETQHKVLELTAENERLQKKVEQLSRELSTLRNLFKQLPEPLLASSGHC
Summary of the method: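 HepG2 transiently transfected with multiplexed reporter units under cis-regulatory promoters reporting endogenous C/EBPb activity. After 24 h exposure, reporter mRNA assayed by RT-PCR, fluorescent labelling, HpaI digestion and capillary electrophoresis; bidirectional fitting versus DMSO.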

[3] = ATG_CMV_CIS: Attagene CIS-FACTORIAL HepG2 Assay for human CMV (Internal Marker) (AID 2282928); settings: HepG2 CMV promoter reporter, transcription factor profiling; actives raise or lower the signal;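 also: endpoint acts as a background internal control marker rather than a target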
Summary of the method: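 HepG2 cells transiently transfected with multiple cis-regulated reporter units; 24 h compound exposure. Reporter mRNA quantified by RT-PCR, 6-FAM primer-extension labeling, HpaI digestion and capillary electrophoresis; bidirectional fitting against DMSO baseline.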

[4] = molecular target: Aryl hydrocarbon receptor (Homo sapiens) (UniProt P35869); test: ATG_Ahr_CIS: Attagene CIS-FACTORIAL HepG2 Assay for human Aryl Hydrocarbon Receptor (Ahr) (AID 2282930); settings: HepG2 AhR cis-factorial reporter transcription; actives raise or lower the signal
Chain of Aryl hydrocarbon receptor (Homo sapiens) (P35869 whole entry, looked up): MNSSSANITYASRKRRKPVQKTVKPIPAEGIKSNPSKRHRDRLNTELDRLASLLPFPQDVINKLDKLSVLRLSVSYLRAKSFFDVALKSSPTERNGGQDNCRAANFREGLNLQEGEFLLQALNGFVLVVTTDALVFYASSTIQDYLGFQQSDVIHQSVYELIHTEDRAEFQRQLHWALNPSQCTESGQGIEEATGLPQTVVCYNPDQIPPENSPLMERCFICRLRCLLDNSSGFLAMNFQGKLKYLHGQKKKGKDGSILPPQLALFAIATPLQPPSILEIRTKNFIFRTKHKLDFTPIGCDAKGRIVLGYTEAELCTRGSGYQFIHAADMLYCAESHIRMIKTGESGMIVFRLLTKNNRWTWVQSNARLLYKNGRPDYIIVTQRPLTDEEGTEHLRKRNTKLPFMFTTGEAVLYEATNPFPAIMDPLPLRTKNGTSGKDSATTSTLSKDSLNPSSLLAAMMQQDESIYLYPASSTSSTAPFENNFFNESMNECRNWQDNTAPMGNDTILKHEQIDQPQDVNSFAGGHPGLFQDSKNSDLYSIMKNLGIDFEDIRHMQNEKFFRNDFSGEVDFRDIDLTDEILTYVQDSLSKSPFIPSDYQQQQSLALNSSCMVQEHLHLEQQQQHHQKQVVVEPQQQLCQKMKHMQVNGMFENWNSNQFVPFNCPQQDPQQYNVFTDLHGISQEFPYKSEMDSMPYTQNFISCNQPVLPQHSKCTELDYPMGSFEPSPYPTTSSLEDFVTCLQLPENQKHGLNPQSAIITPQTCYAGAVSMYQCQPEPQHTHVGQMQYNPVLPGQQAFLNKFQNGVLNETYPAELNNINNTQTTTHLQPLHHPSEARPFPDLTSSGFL
Summary of the method: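 HepG2 cells transiently transfected with cis-element-driven multiplexed reporter units; endogenous AhR activity read as reporter mRNA 24 h after dosing, via RT-PCR, 6-FAM labelling, HpaI digestion and capillary electrophoresis. Bidirectional fit relative to DMSO.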

[5] = ATG_AP_1_CIS: Attagene CIS-FACTORIAL HepG2 Assay for human Activator Protein 1 (AP-1) (AID 2282931); settings: HepG2 Attagene cis-factorial AP-1 reporter mRNA; actives raise or lower the signal
Summary of the method: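 Fluorescence of labelled PCR fragments separated by capillary electrophoresis gives reporter mRNA levels. HepG2 with transfected cis-regulated reporter units, 24 h exposure; DMSO serves as baseline for bidirectional curve fits.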

[6] = ATG_AP_2_CIS: Attagene CIS-FACTORIAL HepG2 Assay for human Activator Protein 2 (AP-2) (AID 2282932); settings: HepG2 AP-2 cis-reporter, Attagene transcription factor profiling; actives raise or lower the signal
Summary of the method: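 Multiplexed mRNA reporter assay in HepG2: cis-regulated units report endogenous factor activity after 24 h treatment. Fluorescence from capillary electrophoresis of RT-PCR products gives the signal, with DMSO as baseline.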

[7] = ATG_BRE_CIS: Attagene CIS-FACTORIAL HepG2 Assay for human Bone Morphogenetic Protein (BMP) Response Element (BRE) (AID 2282933); settings: HepG2 BMP response element reporter, Attagene transcription factor profiling; actives raise or lower the signal
Summary of the method: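 HepG2 cells transiently transfected with CIS reporter units (endogenous TF activity, BMP response element), dosed 24 h. Reporter mRNA quantified by RT-PCR, fluorescent labelling and capillary electrophoresis; bidirectional fit vs DMSO baseline.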

[8] = molecular target: Retinoic acid receptor alpha (Homo sapiens) (UniProt P10276); test: ATG_DR5_RAR_CIS: Attagene CIS-FACTORIAL HepG2 Assay for human Retinoic Acid Receptor Alpha (RARE), DR5 submotif (AID 2282934); settings: HepG2 Attagene cis-factorial RARE DR5 reporter, mRNA; actives raise or lower the signal
Chain of Retinoic acid receptor alpha (Homo sapiens) (P10276 whole entry, looked up): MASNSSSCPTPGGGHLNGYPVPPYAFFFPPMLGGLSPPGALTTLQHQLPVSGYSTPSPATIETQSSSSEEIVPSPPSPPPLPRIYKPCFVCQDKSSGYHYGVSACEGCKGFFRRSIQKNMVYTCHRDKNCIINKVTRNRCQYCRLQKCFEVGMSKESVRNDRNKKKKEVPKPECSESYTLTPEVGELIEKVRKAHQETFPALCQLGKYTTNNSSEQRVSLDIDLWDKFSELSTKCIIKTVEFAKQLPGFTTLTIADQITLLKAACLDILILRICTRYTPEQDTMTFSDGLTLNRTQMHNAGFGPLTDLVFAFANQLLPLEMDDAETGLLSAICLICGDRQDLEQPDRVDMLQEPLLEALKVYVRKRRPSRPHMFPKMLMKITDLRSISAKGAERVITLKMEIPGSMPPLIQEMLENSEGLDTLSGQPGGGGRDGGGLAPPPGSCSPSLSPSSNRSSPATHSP
Summary of the method: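 HepG2 cells transiently transfected with multiplexed reporter units; DR5 cis-element drives reporter through endogenous transcription factors. After 24 h dosing, reporter mRNA quantified by RT-PCR, fluorescent labeling, HpaI digestion and capillary electrophoresis; bidirectional fitting versus DMSO.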

[9] = molecular target: Transcription factor E2F1 (Homo sapiens) (UniProt Q01094); test: ATG_E2F_CIS: Attagene CIS-FACTORIAL HepG2 Assay for human E2F Transcription Factor 1 (AID 2282935); settings: HepG2 Attagene cis-reporter, E2F reporter RNA transcripts; actives raise or lower the signal
Chain of Transcription factor E2F1 (Homo sapiens) (Q01094 whole entry, looked up): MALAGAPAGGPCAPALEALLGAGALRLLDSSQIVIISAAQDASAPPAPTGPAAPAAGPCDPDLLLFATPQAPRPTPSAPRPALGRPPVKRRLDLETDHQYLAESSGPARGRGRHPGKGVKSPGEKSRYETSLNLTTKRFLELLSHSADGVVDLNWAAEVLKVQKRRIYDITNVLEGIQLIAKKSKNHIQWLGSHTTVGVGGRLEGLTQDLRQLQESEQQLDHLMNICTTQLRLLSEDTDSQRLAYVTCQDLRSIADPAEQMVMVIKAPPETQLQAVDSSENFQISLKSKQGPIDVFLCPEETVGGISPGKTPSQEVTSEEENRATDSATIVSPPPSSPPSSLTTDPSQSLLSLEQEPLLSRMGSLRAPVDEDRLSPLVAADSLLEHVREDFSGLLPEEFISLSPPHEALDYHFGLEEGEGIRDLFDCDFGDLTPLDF
Summary of the method: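 Measures reporter transcript levels via RT-PCR with capillary electrophoresis detection in HepG2 cells harboring cis-regulated reporter units; 24 h post-dose; bidirectional curve fitting with DMSO as baseline.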

[10] = ATG_E_Box_CIS: Attagene CIS-FACTORIAL HepG2 Assay for human Enhancer Box (E-box) (AID 2282936); settings: HepG2 E-box cis-reporter transcription, actives raise or lower the signal
Summary of the method: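 First, HepG2 cells receive multiple cis-regulated reporter constructs by transient transfection. Next, chemicals are applied for 24 h. Finally, reporter mRNA is quantified via RT-PCR and capillary electrophoresis, with DMSO as baseline.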

[11] = ATG_M_61_CIS: Attagene CIS-FACTORIAL HepG2 Assay for M61 Transcription Factor (Internal Marker) (AID 2282937); settings: HepG2 Attagene CIS-FACTORIAL M61 internal marker reporter; actives raise or lower the signal
Summary of the method: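 This endpoint serves as an internal background control within a multiplexed HepG2 cis-reporter panel. Cells are exposed for 24 h; reporter mRNA is amplified, fluorescently labelled and sized by capillary electrophoresis, with DMSO as negative control.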

[12] = ATG_EGR_CIS: Attagene CIS-FACTORIAL HepG2 Assay for human Early Growth Response 1 (EGR1) (AID 2282938); settings: HepG2 Attagene CIS-FACTORIAL EGR reporter mRNA; actives raise or lower the signal
Summary of the method: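 HepG2, transient MRTU transfection (cis promoters), 24 h compound. RNA → RT (oligo-dT) → PCR → 6-FAM labelling → HpaI cut → CE fluorescence. Bidirectional fit, DMSO baseline.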

[13] = ATG_M_19_CIS: Attagene CIS-FACTORIAL HepG2 Assay for M19 Transcription Factor (Internal Marker) (AID 2282939); settings: HepG2 Attagene CIS-FACTORIAL M19 internal marker reporter; actives raise or lower the signal
Summary of the method: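 HepG2 cells transiently transfected with cis-regulated multiplexed reporter units, dosed 24 h. Reporter mRNA quantified by RT-PCR and capillary electrophoresis; internal background marker fitted bidirectionally versus DMSO.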

[14] = ATG_ERE_CIS: Attagene CIS-FACTORIAL HepG2 Assay for Estrogen Response Element (ERE) (AID 2282940); settings: HepG2 ERE cis-reporter, Attagene RNA transcript; actives raise or lower the signal
Summary of the method: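 HepG2 cells transiently transfected with multiplexed cis-element reporter units, measuring endogenous transcription factor activity; ERE reporter mRNA quantified after 24 h exposure by RT-PCR, fluorescent labelling, HpaI digestion and capillary electrophoresis. Bidirectional change versus DMSO.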

[15] = ATG_Ets_CIS: Attagene CIS-FACTORIAL HepG2 Assay for human Erythroblast Transformation Specific (ETS) (AID 2282941); settings: HepG2 ETS cis-reporter transcription, actives raise or lower the signal
Summary of the method: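 HepG2 cells transiently transfected with cis-promoter reporter transcription units were dosed for 24 h; reporter mRNA was measured by RT-PCR, 6-FAM primer extension, HpaI digestion and capillary electrophoresis, with bidirectional fitting against DMSO baseline.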

[16] = molecular target: Hepatocyte nuclear factor 3-beta (Homo sapiens) (UniProt Q9Y261); test: ATG_FoxA2_CIS: Attagene CIS-FACTORIAL HepG2 Assay for human Forkhead box A2 (FOXA2) (AID 2282942); settings: HepG2 cis-reporter transcription factor activity, 24 h; actives raise or lower the signal
Chain of Hepatocyte nuclear factor 3-beta (Homo sapiens) (Q9Y261 whole entry, looked up): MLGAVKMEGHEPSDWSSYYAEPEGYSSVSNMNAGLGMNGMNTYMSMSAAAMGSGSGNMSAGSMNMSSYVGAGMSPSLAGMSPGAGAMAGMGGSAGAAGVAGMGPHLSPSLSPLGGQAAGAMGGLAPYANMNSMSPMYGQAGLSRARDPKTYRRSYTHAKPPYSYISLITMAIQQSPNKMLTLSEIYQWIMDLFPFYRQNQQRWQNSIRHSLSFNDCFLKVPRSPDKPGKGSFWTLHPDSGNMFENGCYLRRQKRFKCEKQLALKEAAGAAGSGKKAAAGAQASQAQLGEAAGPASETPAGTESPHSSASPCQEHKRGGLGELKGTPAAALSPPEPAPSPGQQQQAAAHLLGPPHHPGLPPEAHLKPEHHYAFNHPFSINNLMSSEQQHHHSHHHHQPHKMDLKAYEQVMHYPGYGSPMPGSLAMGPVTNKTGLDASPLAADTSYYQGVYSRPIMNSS
Summary of the method: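 Cells: HepG2, transient multiplex reporter transfection. Exposure 24 h. Detection: reporter-specific RT-PCR, fluorescent labelling, restriction digest, capillary electrophoresis. Analysis: bidirectional curve fit, DMSO as negative control.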

[17] = ATG_FoxO_CIS: Attagene CIS-FACTORIAL HepG2 Assay for human Forkhead box O (FoxO) (AID 2282943); settings: HepG2 Attagene cis-reporter, FoxO element, mRNA; actives raise or lower the signal
Summary of the method: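 HepG2 cells transiently transfected with cis-element-driven reporter units report endogenous FoxO activity. After 24 h chemical exposure, reporter mRNA quantified by RT-PCR, fluorescent labeling, HpaI digestion and capillary electrophoresis; bidirectional fit versus DMSO.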

[18] = ATG_GATA_CIS: Attagene CIS-FACTORIAL HepG2 Assay for human GATA Binding Protein (AID 2282944); settings: HepG2 GATA cis-element reporter, Attagene multiplex mRNA; actives raise or lower the signal
Summary of the method: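 HepG2 cells transiently transfected with multiplexed cis-element reporter units measure endogenous GATA activity; after 24 h compound exposure, reporter mRNA quantified by RT-PCR and capillary electrophoresis. Changes fitted in both directions vs DMSO.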

[19] = ATG_DR4_LXR_CIS: Attagene CIS-FACTORIAL HepG2 Assay for human Liver X Receptor (LXR), DR4 submotif (AID 2282929); settings: HepG2 Attagene DR4 cis-reporter, mRNA transcription; actives raise or lower the signal
Summary of the method: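 Endogenous factor activity at a DR4 cis-element is read as reporter mRNA in transiently transfected HepG2 cells. Exposure lasts 24 h; transcripts are amplified, fluorescently labelled and sized by capillary electrophoresis, with DMSO as baseline.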

Measured: AC50

CC(=O)Oc1c(C)c(C)c2c(c1C)CC[C@@](C)(CCC[C@H](C)CCC[C@H](C)CCCC(C)C)O2
not listed: [19]
inactive: all other assays above

Nc1ccc(O)c(N)c1
active: [4] 14.5 µM | [7] 42.2 µM
not listed: [9] | [19]
inactive: all other assays above

C=CCCCCCCCCC(=O)OCC
not listed: [8] | [15] | [19]
inactive: all other assays above

CC(=O)OC(C)(C)C1CC=C(C)CC1 (stereo not given)
active: [4] 8.48 µM | [14] 26.1 µM
not listed: [11] | [19]
inactive: all other assays above

OCCCO
not listed: [4] | [5] | [8]
inactive: all other assays above

CCCO
not listed: [7] | [19]
inactive: all other assays above

CN(C)C
not listed: [8] | [19]
inactive: all other assays above

CC(=O)c1ccc(C)cc1
not listed: [8] | [15] | [19]
inactive: all other assays above

C=C(C)C(=O)OCCN(C)C
not listed: [5] | [7] | [8] | [19]
inactive: all other assays above

CC1(C)[C@H](C=C(Cl)Cl)[C@H]1C(=O)OCc1cccc(Oc2ccccc2)c1
not listed: [8] | [19]
inactive: all other assays above

CC(C)Cc1ccc(C(C)C(=O)O)cc1 (stereo not given)
active: [14] 10.6 µM
not listed: [4] | [7] | [8] | [11]
inactive: all other assays above

CC(C)=CCCC(C)=CC(=O)O
not listed: [8] | [19]
inactive: all other assays above

CC(=O)CC(=O)N(C)C
not listed: [4] | [5] | [8] | [11] | [15]
inactive: all other assays above

CCCCCCCC(=O)N(C)C
not listed: [4] | [5]
inactive: all other assays above

NCCN1CCNCC1
active: [14] 32.5 µM
not listed: [4] | [5] | [8] | [9]
inactive: all other assays above

Brc1cc(Br)cc(Br)c1
not listed: [4] | [5] | [8]
inactive: all other assays above

CC1=CCC(=C(C)C)CC1
active: [14] 60 µM
not listed: [7] | [8] | [9] | [11] | [19]
inactive: all other assays above

CC12CCC(C1)C(C)(C)C2O (stereo not given)
not listed: [4] | [11] | [19]
inactive: all other assays above
